Data on 20 compounds can be found in PubChem BioAssay (EPA / NIEHS).

Values joined by “and” are separate entries in the source; they are usually repeats but may differ in a detail not shown here. Equal entries are not always repeated. Inconclusive results are not listed. Active and inactive are the calls of the source. The calls were made as follows, unless noted: active = hit-call score of the fitted dose curve at least 0.9, where 1 is the maximum; inconclusive = response in the unintended direction; inactive = score below 0.9.

Assay [1] is described as follows: Tanguay_ZF_120hpf_TR_legacy: (Legacy) Oregon State University Tanguay Lab 120 Hour Post-fertilization zebrafish Assay for Touch Response (AID 2283667). The method, boiled down:
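Readout is presence or absence of touch response in 120 hpf zebrafish larvae, assessed by brightfield observation after continuous static exposure at 28C. Final vehicle was 0.64% (vol/vol) DMSO.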

The nature of assay [2]: CCTE_Padilla_ZF_144hpf_TERATOSCORE: (Legacy) CCTE's 144 Hour Post-fertilization zebrafish Assay Teratoscore, Padilla Lab (AID 2283679; active = hit-call score of the fitted dose curve at least 0.9, where 1 is the maximum; inactive = score below 0.9;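 as to AC50: zebrafish embryos with chorions exposed by immersion from 6-8 hpf to 5 dpf with daily renewal; teratogenicity score from eye scoring of death hatching and malformations at 144 hpf; higher score means more developmental defects relative to DMSO baseline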). The method, boiled down:
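Larvae scored by eye at 144 hpf for death, hatching and malformations after a day in clean Hanks'. Before that, daily-renewed exposure at 80 uM (0.4% DMSO, 26C) from roughly 6-8 hpf through 5 dpf, 4 embryos per chemical.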

A short description of assay [3]: STM_H9_OrnithineISnorm_perc: Stemina devTOX quickPredict H9 human embryonic stem cell (hESC)-based Assay for Ornithine (ORN) Metabolite Biomarker, Normalized (AID 2283712; active = hit-call score of the fitted dose curve at least 0.9, where 1 is the maximum; inactive = score below 0.9;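 also: ornithine released into spent medium during last day measured by mass spectrometry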). Summed up:
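UPLC-HRMS readout: endogenous ornithine EIC area / 13C-ORN internal standard, then % of 0.1% DMSO median. H9 hESCs (pluripotent), 72h exposure, re-dosed with fresh media q24h; last 24-h spent media, deproteinized in 40% acetonitrile.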

Assay [4] is described as follows: STM_H9_CystineISnorm_perc: Stemina devTOX quickPredict H9 human embryonic stem cell (hESC)-based Assay for Cystine (CYSS) Metabolite Biomarker, Normalized (AID 2283713; active = hit-call score of the fitted dose curve at least 0.9, where 1 is the maximum; inactive = score below 0.9). The method, boiled down: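 UPLC-HRMS read-out: endogenous cystine peak area in spent medium, normalized to isotope-labeled internal standard and to median of 0.1% DMSO controls. Pluripotent H9 cells, 72h exposure, daily medium/compound replenishment; medium from last 24h sampled.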

A short description of assay [5]: STM_H9_OrnCyssISnorm_ratio: Stemina devTOX quickPredict H9 human embryonic stem cell (hESC)-based Assay for Ornithine (ORN):Cystine (CYSS) Ratio (AID 2283714). Summed up: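 H9 hESC, 72h, q24h re-dose; last-day media → acetonitrile deproteinization → UPLC-HRMS. ORN:CYSS ratio from isotope-normalized EIC areas, vs 0.1% DMSO; MTX references on each plate.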
Assay [6] is described as follows: Tanguay_ZF_120hpf_ActivityScore_legacy: (Legacy) Oregon State University Tanguay Lab 120 Hour Post-fertilization zebrafish Assay Score for Activity (AID 2283742).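 As to AC50: dechorionated Tropical 5D wild-type zebrafish embryos held singly per well; static exposure from 6 hpf until 120 hpf at 28 °C.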 The method, boiled down:
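In this whole-embryo screen, dechorionated zebrafish were exposed from 6 hpf until 120 hpf at 28C under a 0.64% DMSO vehicle. Developmental malformations and death were recorded by brightfield microscopy as binary endpoints.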

A short description of assay [7]: CEETOX_H295R_MTT_cell_viability: Viability Assessment in the CeeTox HT-H295R MTT Assay (AID 2283718; active = hit-call score of the fitted dose curve at least 0.9, where 1 is the maximum; inactive = score below 0.9;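 as to AC50: curve fitted both ways so AC50 may mark viability loss or gain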). The method, boiled down:
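H295R cells prestimulated 48 h with 10 uM forskolin, then exposed 48 h to test chemical (0.1% DMSO final). Viability by MTT (0.5 mg/ml, 4 h, 37 C), absorbance 570/650 nm; percent change versus DMSO, bidirectional fit.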

Assay [8] concerns Thyroperoxidase (TPO), gene 54314. The assay can be described thus: CCTE_Simmons_AUR_rTPO: CCTE's Amplex UltraRed Assay for Thyroperoxidase (TPO) Inhibition, Simmons Lab (AID 2283662).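 As to AC50: potency for loss of signal meaning inhibition of peroxidase activity.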 The method, boiled down: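 Rat thyroid microsomal TPO + 25 uM AUR in 200 mM K phosphate; cpd 5 nM–87.5 uM [final], 8 conc, 0.5% DMSO; 300 uM H2O2 starts rxn; 37C dark 30 min; endpoint FI 544/590 nm; n=3.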

Assay [9] in a line: CCTE_Simmons_CellTiterGLO_HEK293T: Viability Assessment in CCTE's Assays for Thyroperoxidase (TPO) Inhibition, Simmons Lab (AID 2283665).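 As to AC50: cells exposed to compound for 24 h before readout; actives reduce ATP signal below DMSO vehicle meaning cytotoxicity.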 The method, boiled down:
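Luminescent ATP readout (CellTiter-Glo, 20 min at room temperature) after 24 hr exposure of HEK293T cells to 5 nM–87.5 uM final compound; signal loss relative to DMSO vehicle indicated cytotoxicity; dichlone titrated as positive control.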

The subject of assay [10] is Thyroperoxidase (TPO), gene 445522. The assay can be described thus: CCTE_Simmons_GUA_TPO: CCTE's Guaiacol Assay for Thyroperoxidase (TPO) Inhibition, Simmons Lab (AID 2283750). The method, boiled down:
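Porcine thyroid microsomes (25 ug) in 200mM potassium phosphate, preincubated 30 s at 37C with compound (8 concentrations, 5 nM–87.5 uM) and 35mM guaiacol; 1mM H2O2 starts reaction. Absorbance change at 450nm over first 80 s; loss of signal versus DMSO, three replicates.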

Assay [11] in a line: ArunA_CellTiter_hNC: Viability Assessment in the ArunA Biomedical's Oris Neural Crest (hNC) Cell Migration Assay (AID 2283752). The method, boiled down: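 hNC cells (H9 ESC-derived), 60,000/well, Matrigel, LIF + bFGF medium; 16 h 37C attachment; 72 h compound in test medium; CellTiter Aqueous One read-out; loss-of-signal vs DMSO baseline.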
The nature of assay [12]: ArunA_Migration_hNP: ArunA Biomedical's Oris Neuroprogenitor (hNP) Cell Migration Assay (AID 2283754). Summed up: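 Readout is calcein-AM fluorescence (ex494/em517) of cells migrating into the detection zone, relative to DMSO. hNP1 cells (H9-derived) grown on Matrigel behind stoppers 16 h, then stoppers pulled and chemical applied 72 h; cytochalasin D as control.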
The nature of assay [13]: ArunA_NOG_NucleusCount: ArunA Biomedical's Neurite Outgrowth (NOG) Assay for Nucleus Count (AID 2283756). The method, boiled down: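 Viable neuron count, from Hoechst nuclei passing size and intensity gates, imaged at 20x on differentiated H9-derived human neurons. Exposure lasted 48 h from seeding; activity was scored relative to DMSO.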
Assay [14] is described as follows: ArunA_NOG_NeuritesPerNeuron: ArunA Biomedical's Neurite Outgrowth (NOG) Assay for Neurites Per Neuron (AID 2283758). Summed up:
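Differentiated human H9-derived neurons exposed to chemicals for 48 h from seeding, then stained with Hoechst and βIII-tubulin/DyLight 488. Automated imaging counted neurites (processes >10 um) per valid neuron; loss of signal versus DMSO scored.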

A short description of assay [15]: ArunA_NOG_BranchPointsPerNeurite: ArunA Biomedical's Neurite Outgrowth (NOG) Assay for Branch Points Per Neurite (AID 2283759). The method, boiled down:
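Automated image analysis traced neurites (processes >10 um) from valid cell bodies after Hoechst and βIII-tubulin staining. hNN cells from H9 embryonic stem cells, 48 h exposure. Fitted bidirectionally against DMSO.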

As to `CCC[CH2][Sn]([Cl])([CH2]CCC)[CH2]CCC`, the call in assay [1] was inactive. Besides, the AC50 in assay [2] is 0.0309 µM (active); in assay [3], 0.519 µM (active); in [4] it was 0.546 µM (active); in assay [5], 0.497 µM (active); in assay [6], 0.317 µM (active).
As to `CCCCCCCCn1sccc1=O`, the result in [1] was inactive. In addition, the AC50 in assay [2] was 0.523 µM (active); in assay [3] it was 43 µM (active); in assay [4] it was 11.5 µM (active); in [5] it was 22.4 µM (active); in assay [6] it was 3.42 µM (active).
Regarding `Cn1cc(-c2ccccc2)c(=O)c(-c2cccc(C(F)(F)F)c2)c1`, the AC50 in assay [1] is 41.1 µM (active); in assay [2], 57 µM (active); in assay [3], 0.0803 µM (active). Moreover, the outcome in assay [4], in assay [5], in assay [7] and in [6] was inactive.
As for `Nc1ccc(Cc2ccc(N)cc2)cc1`, the AC50 in [8] was 0.0776 µM (active); in assay [7] it was 2.04 µM (active); in assay [10], 0.352 µM (active). The compound was classed as inactive in assay [9], in [1] and in assay [6].
On to `Clc1ccc(C(c2ccc(Cl)cc2)C(Cl)Cl)cc1`, for which the outcome in assay [1], in assay [3], in assay [4], in assay [5] and in assay [6] was inactive. Also, the AC50 in assay [2] was 20.3 µM (active).
`OCCCBr`: the compound was called inactive in [1], in assay [2], in assay [3], in assay [4], in [5] and in assay [6].
For `CN(C)[C@@H]1C(=O)C(C(N)=O)=C(O)[C@@]2(O)C(=O)C3=C(O)c4c(O)cccc4[C@@](C)(O)[C@H]3C[C@@H]12`, the results for the AC50 in [8] and in assay [10] were 10.7 µM (active) and 117 µM (active), respectively. For the same compound, the call in assay [9], in [1] and in assay [6] was inactive.
`Oc1ccccc1Cl`: the outcome in assay [8], in [9] and in [6] was inactive.
Regarding `CC(C)(C)C(O)(CCc1ccc(Cl)cc1)Cn1cncn1` (configuration not stated), the outcome in assay [1], in [7] and in [6] was inactive. For the same compound, the AC50 in assay [2] was 52 µM (active); in [3], 79.1 µM (active); in [4] it was 30.1 µM (active); in [5], 45 µM (active).
As to `O=Cc1ccco1`, the outcome in assay [1], in assay [2] and in assay [6] was inactive.
Regarding `O=C(N[C@H](c1ccccc1)[C@@H]1CN2CCC1CC2)c1c(Cl)ccc(C(F)(F)F)c1Cl`, the figures for the AC50 in assay [1], in assay [2] and in assay [6] were 0.968 µM (active), 50.8 µM (active) and 28.3 µM (active), respectively.
Turning to `Brc1ccc(Oc2ccccc2)cc1`, the compound was called inactive in assay [1], in assay [3], in [4], in assay [5], in assay [7] and in assay [6]. Besides, the AC50 in assay [2] was 44.7 µM (active).
Turning to `ClC1=C(Cl)[C@]2(Cl)[C@H]3[C@H]([C@@H]4C=C[C@H]3C4)[C@@]1(Cl)C2(Cl)Cl`, the call in [1], in assay [3], in [4] and in assay [6] was inactive. Further, in [2], the AC50 was 976 nM (active) and 4.66 µM (active).
Turning to `CC(O)CCO` (configuration not stated), the compound was classed as inactive in assay [1], in assay [2] and in [6].
On to `c1ccc(NNc2ccccc2)cc1`, for which the result in assay [8], in assay [1] and in assay [6] was inactive. Also, the AC50 in assay [9] was 19.1 µM (active).
On to `Clc1ccc(Cl)c(Cl)c1`, for which the result in assay [1], in [2], in assay [3], in [4], in [6] and in assay [11] was inactive. Further, the outcome in assay [12], in assay [13], in [14] and in [15] was inactive.
`[O-][Cl+]O`: the result in assay [1], in [2] and in assay [6] was inactive.
For the compound `CCCCCCCCCCCCCN1CC(C)OC(C)C1` (configuration not stated), the call in assay [1], in assay [3], in assay [7] and in assay [6] was inactive. Also, the values for the AC50 in [2], in assay [4] and in assay [5] were 90.1 µM (active), 2.78 µM (active) and 2.62 µM (active), respectively.
In the case of `CCCCC(CC)COC(=O)c1ccc(C(=O)OCC(CC)CCCC)c(C(=O)OCC(CC)CCCC)c1` (configuration not stated), the AC50 in [8] is 12.7 µM (active). The compound was classed as inactive in [9], in assay [1] and in assay [6].
`O=[N+]([O-])c1ccc(Oc2ccc(Cl)cc2Cl)cc1`: the outcome in assay [1] and in [6] was inactive. The AC50 in assay [2] was 7.79 µM (active); in assay [3] it was 68.7 µM (active); in assay [4], 29.8 µM (active); in [5], 50 µM (active).

As a reminder, the AC50 is the concentration at which the activity in the assay is half-maximal.
